{
  "source": "PubChem BioAssay AID434973",
  "about": "(Sanford-Burnham Center for Chemical Genomics, 2010)",
  "note": "Out of some 330,000 compounds screened, about 4,900 (1.5%) were called active. The sample holds actives, similar compounds and a random draw of the others, so the mix is not that of the screen. A number with no mark means an inactive call.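 How the source made its calls: active means inhibition above about 50% at the single test dose (limit read from the data); inactive means the rest.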",
  "data": [
    {"target": "Sentrin-specific protease 7 (Homo sapiens) (UniProt Q9BQF6)", "assay": "SENP7 protease inhibitors, primary screen, biochemical, luminescence, uHTS (AID 434973);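 further: plate controls were DMSO with enzyme for no effect and no enzyme buffer wells for full effect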", "conditions": "recombinant SENP7, Z-RLRGG-aminoluciferin luminescence, 40 min; at 5 µM; hits give high values", "values": [
      {"smiles": "CCOC(=O)C(O)(c1ccc(N)c(OC)c1)C(F)(F)F", "note": "(stereo not given)", "inhibition": "3.48%"},
      {"smiles": "CCOC(=O)c1c(N)n(Cc2ccccc2)c2nc3ccccc3nc12", "inhibition": "13%"},
      {"smiles": "COc1cccc(-c2nc3ccc(N4CCN(C)CC4)cc3[nH]2)c1", "inhibition": "57.6% (active)"},
      {"smiles": "COc1ccc(N=Cc2c(O)n(C)c(=O)[nH]c2=O)cc1", "inhibition": "22.6%"},
      {"smiles": "CCOC(=O)c1c(N)n(CCN2CCOCC2)c2nc3ccccc3nc12", "inhibition": "0.976%"},
      {"smiles": "Cc1nc2ccc(N3CCN(C)CC3)cc2nc1C", "inhibition": "-4.82%"},
      {"smiles": "NCC(O)c1ccc(O)cc1", "note": "(stereo not given)", "inhibition": "-7.28%"},
      {"smiles": "Cc1ccc(C)c(NC2=NCCCS2)c1", "inhibition": "5.92%"},
      {"smiles": "COc1cc(Cn2c(N)c(C(=O)NCc3ccco3)c3nc4ccccc4nc32)cc(OC)c1OC", "inhibition": "80.7% (active)"},
      {"smiles": "CN1CCN(c2cc(N3CCNCC3)ccc2[N+](=O)[O-])CC1", "inhibition": "6.98%"}
    ]}
  ]
}
